Data as given in the supplement of paper PMC4894684.
Structures can show the parent of a compound that is named as a salt. ± gives the standard deviation of the averaged measurements.

System: Toxoplasma gondii RH (in HFF)
Experiment: parasite growth relative to the screen mean (all compounds = 100%); higher = less inhibition of parasite growth
Conditions: 5 µM; 72 h; oxygen 21 %
In short: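 Each value is parasite growth expressed against the screen mean, averaged over two screens, where the mean of all compounds = 100%. The screen used 5 µM final compound on confluent human foreskin fibroblasts infected with RH β-Gal–GFP Toxoplasma (MOI 1:5) within 2 h and grown 72 h at 21% O2. Parasite number was measured by a CPRG β-Gal assay against in-plate standard curves.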

Structure (SMILES) | parasite growth [%]
CCCCCCN(CCCCCC)C(=O)Cc1c(-c2ccc(Cl)cc2)[nH]c2ccc(Cl)cc12 | 175 ± 22
NCCc1c[nH]cn1 [Histamine dihydrochloride] | 80.2 ± 36
COc1cc(C(=O)OCCCN2CCCN(CCCOC(=O)c3cc(OC)c(OC)c(OC)c3)CC2)cc(OC)c1OC [Dilazep dihydrochloride] | 54.3 ± 11
O=C(O)C=C1CCCc2ccccc2C1O (stereo unspecified) | 112 ± 16
CC[C@H](C)C(=O)O[C@H]1C[C@@H](C)C=C2C=C[C@H](C)[C@H](CC[C@@H]3C[C@@H](O)CC(=O)O3)[C@H]21 [Lovastatin] | 128 ± 17
CCn1c(=O)[nH]c2ccccc21 | 67.92 ± 0.3
N=C(N)S/C=C\C(=O)O [ZAPA sulphate] | 106 ± 28
c1ccc(COCCCc2c[nH]cn2)cc1 [Proxyfan Oxalate] | 112 ± 18
CCCCCS(=O)(=O)CCCCCCCCCCn1c(-c2ccc(O)cc2)c(C)c2cc(O)ccc21 | 132 ± 30
CCN(CC)CCOC(=O)C1(c2ccc([N+](=O)[O-])cc2)CCCC1 [Nitrocaramiphen hydrochloride] | 99.3 ± 34
O=C(O)c1ccccc1Nc1cccc(OCc2ccc3ccccc3n2)c1 [SR 2640 hydrochloride] | 135 ± 9.3
NC1CCN(c2cccc(Cl)n2)CC1 | 141 ± 23
O=C(O)C1CCCN(CCC=C(c2ccccc2)c2ccccc2)C1 (stereo unspecified) | 122 ± 26
CC[C@H](CO)Nc1nc(Nc2cccc(-c3ccccn3)c2)c2ncn(C(C)C)c2n1 [(R)-DRF053 dihydrochloride] | 32.4 ± 16
Cc1cc(F)c(Nc2ncnc3cc(OCc4ccccc4)ccc23)cc1O | 11.2 ± 13
COC(=O)C[C@](O)(CCCC(C)(C)O)C(=O)O[C@@H]1C(OC)=C[C@]23CCCN2CCc2cc4c(cc2[C@H]13)OCO4 [Homoharringtonine] | < 0
NC(=O)N1C(=O)/C(=C(\O)c2cccs2)c2cc(Cl)ccc21 [Tenidap] | 134 ± 18
CC(CCc1ccc(O)cc1)NCCc1ccc(O)c(O)c1 (stereo unspecified) [Dobutamine hydrochloride] | 176 ± 7.3
O=c1c(-c2ccc(O)cc2)coc2cc(O)cc(O)c12 [Genistein] | 148 ± 28
Clc1cccc2c1CN(C1=NCCN1)C2 | 92.2 ± 25
COc1ccc([C@@H]2Sc3ccccc3N(CCN(C)C)C(=O)[C@@H]2OC(C)=O)cc1 [Diltiazem hydrochloride] | 94.4 ± 43

Structure (SMILES) | parasite growth [%]
Cc1ccc(/C(=C\CN2CCCC2)c2ccccn2)cc1 [trans-Triprolidine hydrochloride] | 96.7 ± 39
CC1(COc2ccc(CC3SC(=O)NC3=O)cc2)CCCCC1 (stereo unspecified) [Ciglitazone] | 100 ± 22
Cc1cccc(C)c1NC(=O)C[N+](C)(C)C | 123 ± 18
O=C1CC2(CCCC2)CC(=O)N1CCCCNCC1COc2ccccc2O1 (stereo unspecified) | 156 ± 5.8
CC(=Cc1ccc(C(=O)O)cc1)c1ccc2c(c1)C(C)(C)CCC2(C)C | 120 ± 27
C=C[C@@]1(C)CC(=O)[C@]2(O)[C@@]3(C)[C@@H](O)CCC(C)(C)[C@@H]3[C@H](O)[C@H](OC(C)=O)[C@@]2(C)O1 [Forskolin] | 116 ± 2.3
O=C(Nc1ccccc1)C12CC1C(=NO)c1ccccc1O2 (stereo unspecified) | 77.3 ± 29
N#C/C(=C\c1ccc(O)c(O)c1)C(=O)Nc1ccccc1 | 141 ± 23
O=c1[nH]c2cc(C(F)(F)F)c(N3CCOCC3)cc2n(CP(=O)(O)O)c1=O | 118 ± 4
C/N=C(/NC#N)NCCSCc1csc(NC(=N)N)n1 [Tiotidine] | 122 ± 30
CCOC(=O)C1=C(COCCN)NC(C)=C(C(=O)OC)C1c1ccccc1Cl (stereo unspecified) [Amlodipine besylate] | 87.9 ± 30
CCOCC(O)COc1ccc(NC(=O)CC[S+](C)C)cc1 (stereo unspecified) [Suplatast tosylate] | 75 ± 16
O=C(O)Cc1nn(Cc2ccc(Br)cc2F)c(=O)c2ccccc12 [Statil] | 91.7 ± 26
Cc1c(C(=O)NN2CCOCC2)nn(-c2ccc(Cl)cc2Cl)c1-c1ccc(I)cc1 | 88.1 ± 20
O=C(O)C1=CCNCC1 [Isoguvacine hydrochloride] | 130 ± 9.5
CCS(=O)(=O)N(C)[C@H]1c2cc(C#N)ccc2OC(C)(C)[C@@H]1O (racemic) [Chromanol 293B] | 142 ± 10
CN(C)CCCCSC(=N)N | 93.3 ± 15
C/C(=N\NC(=O)C1C(=O)NCC1c1ccccc1)c1cccc(Br)c1 (stereo unspecified) | 147 ± 29
CC(=N)NCCCC[C@H](N)C(=O)O [L-NIL hydrochloride] | 130 ± 15
CC[N+](CC)(CC)CCOc1ccc(/C=C/c2ccccc2)cc1 | 99.2 ± 19
CC(C)Oc1ccc2c(=O)c3cc(C(=O)O)ccc3oc2c1 | 81.9 ± 15

Structure (SMILES) | parasite growth [%]
CCOC(=O)[C@H](CCc1ccccc1)N[C@H]1CCc2ccccc2N(CC(=O)O)C1=O [Benazepril hydrochloride] | 140 ± 36
COc1cc(OC)c(C(=O)CCCCN2CCC3(CC2)NC(=O)NC3=O)cc1NS(=O)(=O)c1ccc(C(F)(F)F)cc1 | 109 ± 11
CN(C(=O)CCCOc1ccc2[nH]c(=O)ccc2c1)C1CCCCC1 [Cilostamide] | 69.6 ± 26
CCOC(=O)[C@H](CCc1ccccc1)N[C@@H](C)C(=O)N1Cc2cc(OC)c(OC)cc2C[C@H]1C(=O)O [Moexipril hydrochloride] | 63.9 ± 14
CC1CCN(CCCC(=O)c2ccc(F)cc2)CC1 [Melperone hydrochloride] | 126 ± 12
CN(C)C(=O)C(CCN1CCC(O)(c2ccc(Cl)cc2)CC1)(c1ccccc1)c1ccccc1 [Loperamide hydrochloride] | 20.6 ± 19
C[C@@H]1C[C@H]2[C@@H]3CCC4=CC(=O)C=C[C@]4(C)[C@@]3(F)[C@@H](O)C[C@]2(C)[C@@]1(O)C(=O)CO [Dexamethasone] | 141 ± 12
CN(C)CCCSC(=N)N [Dimaprit dihydrochloride] | 73.36 ± 0.62
COC(=O)C1=C(C)NC(C)=C(C(=O)OCCSc2ccccc2)C1C (stereo unspecified) | 146 ± 12
CCC(=O)O[C@]1(C(=O)SCF)[C@H](C)C[C@H]2[C@@H]3C[C@H](F)C4=CC(=O)C=C[C@]4(C)[C@@]3(F)[C@@H](O)C[C@@]21C [Fluticasone propionate] | 59.2 ± 34
CC1(C)C[C@@H]1C(=O)N/C(=C\CCCCSC[C@H](N)C(=O)O)C(=O)O [Cilastatin sodium] | 117 ± 14
CCCCCCCC/C=C\CCCCCCCC(=O)NCCO [Oleylethanolamide] | 135 ± 21
C=CC(=O)c1ccc2ccccc2c1 | 70.4 ± 7.8
N#C/C(=C\c1ccc(O)c(O)c1)C(=O)NCCCCc1ccccc1 | 155 ± 18
COC(=O)[C@H](NC(=O)c1cc(-c2ccccc2)nc2ccccc12)c1ccccc1 | 112.7 ± 0.18
NC(=O)CNCCC(c1ccccc1)c1ccccc1 [N20C hydrochloride] | 71.4 ± 14
COc1cc2c(Nc3ccc(NC(=O)c4ccccc4)cc3)ncnc2cc1OCCCN1CCOCC1 | 17.4 ± 8.7
CCN(CC)c1ccc(/C=N/NC(=O)c2ccc(O)cc2)cc1 | 115 ± 28
CN(CCOc1ccc(C[C@H](Nc2ccccc2C(=O)c2ccccc2)C(=O)O)cc1)c1ccccn1 | 30 ± 17
CC(=O)N1CCN(c2ccc(OCC3COC(Cn4ccnc4)(c4ccc(Cl)cc4Cl)O3)cc2)CC1 (stereo unspecified) [Ketoconazole] | 186 ± 29
O=C(O)C1=CCCNC1 [Guvacine hydrochloride] | 132.34 ± 0.044

Structure (SMILES) | parasite growth [%]
N[C@@H](Cc1cc(CP(=O)(O)O)cc(-c2ccccc2Cl)c1)C(=O)O | 122 ± 6.2
CCN(CC)CCOCCOC(=O)C1(c2ccccc2)CCCC1 [Carbetapentane citrate] | 137 ± 18
c1ccc(N2CCN(Cc3nc4ccccc4[nH]3)CC2)nc1 [ABT 724 trihydrochloride] | 98.1 ± 12
COc1ccc(C2CNC(=O)C2)cc1OC1CCCC1 (stereo unspecified) [Rolipram] | 92.1 ± 23
COC(=O)c1c(C)[nH]c(C)c1C(=O)c1ccccc1Cc1ccccc1 | 116 ± 37
Clc1ccc2nsnc2c1NC1=NCCN1 [Tizanidine hydrochloride] | 113 ± 2.4
COc1ccc2[nH]cc(CCNC(C)=O)c2c1 [Melatonin] | 84.8 ± 3.7
COc1ccccc1N1CCN(CCCCNC(=O)c2ccc(-c3ccc(C(C)=O)cc3)cc2)CC1 | 156 ± 28
CN(C)CCCN1c2ccccc2CCc2ccc(Cl)cc21 [Clomipramine hydrochloride] | 38.4 ± 2.9
COCCNC(=O)COc1ccc(OCCNC[C@H](O)COc2ccccc2)cc1 [ZD 7114 hydrochloride] | 123 ± 7
NC(=O)OCC(COC(N)=O)c1ccccc1 [Felbamate] | 85.9 ± 60
COC1(C2=NCCN2)COc2ccccc2O1 (stereo unspecified) | 136 ± 3.9
C=C1C(=O)O[C@H]2[C@H]1CC/C(C)=C/CC[C@@]1(C)O[C@@H]21 [Parthenolide] | 87.7 ± 4.2
COc1ccc(Cl)cc1C(=O)NCCc1ccc(S(=O)(=O)NC(=O)NC2CCCCC2)cc1 [Glibenclamide] | 96.4 ± 24
Clc1cccc(Cl)c1NC1=NCCN1 [Clonidine hydrochloride] | 153 ± 28
C1CCC2(CC1)CCNCC2 [4,4-Pentamethylenepiperidine hydrochloride] | 107 ± 22
NCCNC(=O)c1ccc(Cl)cn1 [Lazabemide hydrochloride] | 109 ± 28
CS(=O)(=O)CCNCc1nc(-c2ccc3ncnc(Nc4ccc(OCc5cccc(F)c5)c(Cl)c4)c3c2)cs1 | 63.4 ± 19
